# Experimental data from PubChem BioAssay AID602293 (National Center for Advancing Translational Sciences (NCATS), 2012).
# Screen size: about 1,300 compounds; about 30 (2%) were called active. Another 10% or so got no clear call; they are omitted. The full list was thinned out, with actives kept by preference. Unmarked numbers belong to inactive results. Calls come from the whole dose curve; as a rule, active = well fitted inhibition curve with a large enough effect; inconclusive = small, poorly fitted or top-dose-only effect; inactive = flat fitted curve, though single readings scatter.
# Test: qHTS for antagonists of the Thyroid Stimulation Hormone Receptor: Hit Validation in HTRF Activity in a Luteinizing Hormone Receptor Cell Line
# Conditions: LHR-expressing cell line, cAMP HTRF, antagonist mode; series mostly up to 58 µM; activity change, negative = inhibition: at the top concentration
# Description: The thyroid-stimulating hormone receptor (TSHR) is a member of the 7 trans-membrane-spanning receptor (7TMR) family of cell surface receptors. TSHR-mediated hyperthyroidism is important in thyroid pathology. The development of small molecule antagonists of TSHR may lead to therapeutic approaches for TSHR-mediated hyperthyroidism caused by constitutively activating mutations or stimulating auto-antibodies associated with Graves' disease. Graves' disease is the leading cause of hyperthyroidism and is caused by autoantibodies that stimulate TSHR (TsAbs) causing thyroid growth and unregulated overproduction of thyroid hormones and existing treatments have liabilities (agranulocytosis). In addition, TSHRs are known to be expressed in multiple extrathyroidal tissues including bone, brain, kidney, testis, fat and cells of the immune system but the role of the TSHR in these tissues is not clear. Therefore, TSHR antagonists/inverse agonists could be used as probes of extrathyroidal TSHR function. Finally, TSHR inverse agonists, which are a subclass of antagonists that inhibit agonist-independent (or basal or constitutive) TSHR signaling, could be used to inhibit TSH-independent signaling in patients with recurrent or metastatic thyroid cancer who are receiving thyroid hormone to suppress TSH.
# In collaboration between scientist from the NCGC and the NIDDK, a miniaturized HTRF high-throughput screen was developed. It's a cell based assay, where an anti cAMP antibody contains a fluorescent cryptate tag (excitation 337 nm; emission 620 nm) and the acceptor is cAMP-d2 (excitation 620 nm; emission 665 nm). When antibody and cAMP-d2 interact and are excited by a 337 nm light, a FRET occurs resulting in emission at 665 nm. The assay is competition between cAMP-d2 and cAMP (from the cell lysate). The homogeneous protocol allows for one step dispense after stimulation that is automation friendly. In order to confirm specificity of the compounds to the TSHR, a confirmatory assay was conducted on a similar family member, the Luteinizing Hormone (LH) receptor, transfected into a HEK 293 cell line, using an orthogonal detection technology to measure cAMP stimulation: antibody-based Homogeneous Time Resolved Fluorescence (HTRF).
# NIH Chemical Genomics Center [NCGC]
# NIH Molecular Libraries Probe Centers Network [MLPCN]
# Assay Provider: Marvin Gershengorn, NIDDK
# Homogeneous Time Resolved Fluorescence (HTRF) cAMP Assay. HEK 293 cells stably transfected with a vector containing the LH receptor and maintained under hygromycin selection were obtained from the laboratory of Dr. Marvin Gershengorn. Compounds were assayed using a HTRF cAMP detection kit (Cisbio) on the LH receptor transfected cell line. Briefly, 750 cells were plated in 2.5 ul/well of complete media (DMEM containing 10 % FCS, and 100 uM RO 20-1724) in 1536 well solid bottom white plates and 23 nl/well compound in DMSO solution or controls was added. Following 30 minute incubation at room temperature, 2.5 ul/well of labeled d2 cAMP and 2.5 ul/well of anti-cAMP antibody (both diluted 1:20 in lysis buffer) were added to each well using a flying reagent dispenser (Aurora Discovery, San Diego) . Plates were measured using the Envision plate reader (PerkinElmer, Boston, MA) with excitation at 330 nm and emissions of 615 nm and 660 nm.
# % is set by controls: 0 for no effect and ±100 for the full control effect; potency is the fitted concentration of half-maximal effect.
Compound,"activity change, negative = inhibition",Potency
CCn1nc(C)cc1-c1nnc(Sc2ncc([N+](=O)[O-])s2)n1C,,37.9 µM (active)
O=C(OCn1ncc(Cl)c(Cl)c1=O)c1cccc(C(F)(F)F)c1,-0.844%,
COC(=O)CCN(Cc1cc(OC)ccc1OC)S(=O)(=O)c1ccccc1Br,1.58%,
CCC1CCCCN1S(=O)(=O)c1ccc(NC(=O)c2nc(S(C)(=O)=O)ncc2Cl)cc1 (centres undefined),,30.1 µM (active)
Cc1n[nH]c(C)c1S(=O)(=O)N1CCCC(C(=O)N2CCN(c3ccc(Cl)cc3)CC2)C1 (centres undefined),-2.41%,
CCCCOc1ncnc2c1[nH]c1ccccc12,-2.8%,
CC1CCc2nc(NC(=O)CSc3nc4ccccc4o3)sc2C1 (centres undefined),-3.41%,
COc1ccc(CCNc2ncnc3c2[nH]c2cc(OC)c(OC)cc23)cc1OC,-3.52%,
COc1cc(/C=C(\C#N)c2ccccn2)ccc1OCc1ccc(Cl)cc1,-1.94%,
CCOC(=O)c1ccc(NC(=O)c2nc(S(=O)(=O)Cc3ccccc3)ncc2Cl)cc1,-2.38%,
CCS(=O)(=O)c1ncc(Cl)c(C(=O)Nc2ccc(S(=O)(=O)N(C)c3ccccc3)cc2)n1,,42.6 µM (active)
Clc1ccccc1CN(Cc1ccccc1)c1ncnc2nc[nH]c12,1.01%,
Cc1sc2ncnc(N3CCN(CCOc4ccc(Cl)cc4)CC3)c2c1C,-1.63%,
Cc1ccc(-c2cc(C(=O)Nc3ccncc3)c3ccccc3n2)cc1,-2.05%,
CC1Cc2ccccc2N1C(=O)COC(=O)/C=C/c1ccc(F)cc1 (centres undefined),-0.809%,
Cc1cccc2c1NC(=O)C2(c1ccc(O)cc1)c1ccc(O)cc1,-2.97%,
CN(c1ccccc1)S(=O)(=O)c1ccc(NC(=O)c2nc(S(C)(=O)=O)ncc2Cl)cc1,,30.1 µM (active)
CC(C)c1ccccc1OCCNC(=O)c1cccnc1,2.01%,
Cc1cccc(OCC(=O)Nc2nc3ccc([N+](=O)[O-])cc3s2)c1C,2.41%,
Cc1ccc(-c2nc3ccc(C(=O)O)cc3nc2-c2ccc(C)cc2)cc1,-1.76%,
CC1CCN(c2ccccc2NC(=O)c2cc([N+](=O)[O-])ccc2N2CCOCC2)CC1,-3.69%,
Cc1nc(NCCc2ccccc2)c(C#N)c(C)c1[N+](=O)[O-],-0.65%,
Cc1c(C(=O)NCc2ccc3c(c2)OCO3)sc2nc(-c3ccccc3)cn12,0.0777%,
Cc1ccc(CS(=O)(=O)c2ncc(Cl)c(C(=O)Nc3nnc(C(C)C)s3)n2)cc1,-6.84%,
CCOC(=O)c1sc(NC(=O)CSc2n[nH]c(-c3ccncc3)n2)c(C#N)c1C,0.55%,

Compound,"activity change, negative = inhibition",Potency
O=C(Nc1ncc(S(=O)(=O)c2ccc([N+](=O)[O-])cc2)s1)c1ccc2ccccc2c1,-3.12%,
O=S(=O)(Nc1cccnc1)c1ccc(C2CCCCC2)cc1,1.64%,
O=C(CN1C(=O)NC2(CCCCCC2)C1=O)N1CCC(Cc2ccccc2)CC1,-0.781%,
COc1ccc(CNC(=O)Cn2nc(Cc3cccnc3)c3ccccc3c2=O)cc1,-0.39%,
CCOc1cc(N2CCOCC2)c(OCC)cc1NC(=O)c1cc(S(=O)(=O)N2CCOCC2)ccc1C,-0.64%,
COc1cc(NC(=O)Cn2nc(C(F)(F)F)c(Br)c2C)cc([N+](=O)[O-])c1,-0.304%,
N#C/C(=N\Nc1ccc(Cl)c(Cl)c1)C(=O)C1CC1,-0.632%,
COc1cc(C(C(=O)NCc2ccccc2)N(C(=O)c2snc(C(N)=O)c2N)C2CCCC2)cc(OC)c1OC (centres undefined),-0.39%,
O=C1CCCN1c1ccc(S(=O)(=O)Oc2ccc(Cl)cc2)cc1[N+](=O)[O-],-4.4%,
COc1ccc(CC(=O)Nc2cccc(-c3nnc(-c4cccc(C)c4)o3)c2)cc1OC,,21.3 µM (active)
Cc1ncsc1CCOC(=O)C1C2CC3CC(C2)CC1C3 (centres undefined),-1.68%,
CCn1nc([N+](=O)[O-])c(C(C#N)c2nc3cc(C(F)(F)F)ccc3s2)c(Cl)c1=O (centres undefined),-0.764%,
CCOc1ccc2nc(SC3CC(=O)N(c4ccccc4)C3=O)sc2c1 (centres undefined),1.87%,
CN(C)S(=O)(=O)c1cccc(-c2nnc(SCc3ccc4c(c3)OCCO4)o2)c1,-1.33%,
COc1ccc(S(=O)(=O)Nc2ccc(C)cc2)cc1N(C)S(=O)(=O)c1ccc(Cl)cc1,-3.51%,
CC(C)c1ccc(/C=C/C(=O)NCCC2=CCCCC2)cc1,1.16%,
O=C(CSc1ccc(F)cc1)N1CCC(c2nc3ccccc3s2)CC1,-2.02%,
OCCSc1nnc(Nc2ccccc2)s1,0.323%,
COc1ccc(OC)c(CCNC(=O)Cn2nc(C)c3c(C)n(-c4ccc(C)cc4)nc3c2=O)c1,-2.32%,
COc1ccc(CN(C)C(=O)COC(=O)c2ccc(-c3ccccc3)cc2)c(OC)c1OC,-1.51%,
CSc1nsc(NC(=O)OCc2ccc(Cl)cc2)n1,-0.863%,
COc1ccc(OC)c(NC(=O)c2cc(S(=O)(=O)NCc3ccco3)ccc2F)c1,-2.65%,
O=C1C(Cl)=C(Nc2ccc(O)cc2)C(=O)c2ccccc21,-6.39%,
CC(Sc1nnc(-c2cccs2)n1Cc1ccccc1)C(=O)NCc1ccc2c(c1)OCO2 (centres undefined),-1.32%,
